IDE cell activ = IDE (human) activation, cell-based; activation, % at 5.96 µM; 0.073% of 340,000 active; P14735; HEK cells, FAbeta-B cleavage, fluorescence polarization; 0% vehicle, 100% cell-free pure enzyme wells; AID 493087;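 active = activation above the mean of all tested compounds plus 3 SD, set per screening campaign, cut at about 17% in these data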
IDE cell inh = inhibits human insulin-degrading enzyme in HEK cells. P14735. inhibition, % at 5.59 µM. 0.41% of 320,000 active. FAbetaB cleavage, fluorescence polarization;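 active = percent inhibition above the average of all tested compounds plus 3 SD, set per screening campaign, cut at about 16% in these data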;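 also: IDE supplied by intact live HEK cells; FP after avidin binding of uncleaved biotin substrate so inhibition keeps polarization high; 0% = DMSO wells and 100% = 60 µM reference IDE inhibitor Ii1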
CRFR2-BP ag = agonists of human CRF-binding protein/CRF-R2 receptor complex; AID 588473; 0.46% of 350,000 active; activation, % at 13.2 µM; HEK293 CRF-R2/CRF-BP, calcium dye fluorescence (FLIPR); percent of saturating CRF peptide response;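 active = activation of at least 50%, plus an integration ratio under a set limit after plate pattern correction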;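 also: plate controls were neutral control wells without compound for no effect and CRF at EC100 for full effect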
TPT1 inhibitor = blocks Candida albicans tRNA 2'-phosphotransferase | 0.81% of 300,000 active | AID 1962 | inhibition, % at 5 µM | recombinant caTPT1, FP RNA substrate dephosphorylation;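 active = inhibition above the mean of all tested compounds plus 3 SD, set per screening campaign, cut at about 24% in these data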;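 also: plate controls were DMSO alone for no effect and ferristatin control at 100 nM for full effect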
cardiac RTF act = increases calcium sensitivity of human cardiac regulated thin filaments; AID 493008; P19429+P45379; activation, % at 7.2 µM; IANBD-labeled TnC RTF fluorescence at EC20 calcium; 0% EC20 calcium, 100% full calcium; 0.24% of 340,000 active;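 active = activation above the mean over all tested compounds plus 3 SD, cut at about 30% in these data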;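 also: rise in fluorescence read as greater calcium sensitivity of cardiac thin filaments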
Cardiac RTF inh = cardiac RTF calcium desensitization; P19429+P45379; 0.12% of 340,000 active; inhibition, % at 7.15 µM; IANBD-labeled cardiac RTF, Ca2+ fluorescence; AID 493244;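 active = inhibition above the mean inhibition of all tested compounds plus 3 SD, cut at about 17% in these data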;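 also: assay run at fixed EC70 calcium of 1.6 mM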
TPT1 inh confirm = TPT1 (C. albicans) inhibition, confirmation. recombinant caTPT1, fluorescence polarization, RNase T1 coupled. shares compounds with TPT1 inhibitor. AID 2149. inhibition, % at 5 µM. 74% of 2,400 active;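 active = inhibition above the primary screen limit, the mean inhibition of all tested compounds plus 3 SD, cut at about 25% in these data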
RNase T1 counter = blocks Aspergillus oryzae RNase T1, a TPT1 counter-screen; shares compounds with TPT1 inhibitor; RNase T1 cleavage, fluorescence polarization, 1536-well; inhibition, % at 5 µM; 83% of 2,400 active;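 active = inhibition above the solvent-only control well mean plus 3 SD, limit set per screening run, cut at about 23% in these data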;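 also: plate controls were DMSO wells with enzyme for no effect and wells without RNase T1 for full effect; inhibitors block cleavage so intact labeled substrate keeps polarization high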
Target sequence (P00651 whole entry, looked up): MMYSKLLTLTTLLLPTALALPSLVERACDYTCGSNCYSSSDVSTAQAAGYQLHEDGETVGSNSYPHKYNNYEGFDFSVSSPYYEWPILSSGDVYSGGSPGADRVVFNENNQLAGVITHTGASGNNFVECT
* marks the source's active call; other numbers are inactive results. Rows were chosen to be rich in hits. Some 1.5% of all compounds tested hit in one or more screens of this group.

How did CCOc1ccccc1C(=O)n1nc2nc(C)cc(C)c2c1N do in these assays?
IDE cell activ: 6; IDE cell inh: -3; CRFR2-BP ag: -2; TPT1 inhibitor: 44*; cardiac RTF act: -1; Cardiac RTF inh: -1; TPT1 inh confirm: 3; RNase T1 counter: 7

How did Cn1nc(-c2ccccc2F)c2cc(C(=O)Nc3ccc4c(c3)OCCO4)sc21 do in these assays?
IDE cell activ: -11; IDE cell inh: 11; CRFR2-BP ag: 0; TPT1 inhibitor: 1; cardiac RTF act: -3; Cardiac RTF inh: 3

How did CCOC(=O)N1CCN(S(=O)(=O)N2CCCC(C(=O)NCCc3ccccc3)C2)CC1 (stereo not given) do in these assays?
IDE cell activ: 8; IDE cell inh: 0; CRFR2-BP ag: 0; TPT1 inhibitor: -1; cardiac RTF act: -1; Cardiac RTF inh: -2

Results for CCOC(=O)N1CCN(C(=O)c2ccc(CS(=O)Cc3ccccc3Cl)o2)CC1 (stereo not given) ?
IDE cell activ: 3; IDE cell inh: 1; CRFR2-BP ag: -1; TPT1 inhibitor: -1; cardiac RTF act: -1; Cardiac RTF inh: -6

How did COc1ccccc1N1N=C(c2ccc([N+](=O)[O-])cc2)CC1c1ccccc1 (stereo not given) do in these assays?
IDE cell activ: 1; IDE cell inh: 9; CRFR2-BP ag: 34; TPT1 inhibitor: 52*; cardiac RTF act: 15; Cardiac RTF inh: -13; TPT1 inh confirm: 46*; RNase T1 counter: 57*

What do the screens show for `CCOC(=O)c1c(C)oc2c1C(=O)c1ccccc1C2=O`?
IDE cell activ: 2; IDE cell inh: -9; CRFR2-BP ag: 2; TPT1 inhibitor: -1; cardiac RTF act: -9; Cardiac RTF inh: 8

How did COc1ccccc1-n1cc([C@@H]2C[C@H]3CN(c4ccccc4)C(=O)[C@]34CCCN24)cn1 do in these assays?
IDE cell inh: 11; CRFR2-BP ag: 2; TPT1 inhibitor: 60*; TPT1 inh confirm: 47*; RNase T1 counter: 61*

What do the screens show for `O=C(O)c1cc(NC(=O)c2ccc(Cl)c([N+](=O)[O-])c2)cc(C(=O)O)c1`?
IDE cell activ: 5; IDE cell inh: -2; CRFR2-BP ag: 0; TPT1 inhibitor: 2; cardiac RTF act: 5; Cardiac RTF inh: 3

How did COc1ccc(C(=O)/C=C2\NCCc3cc(OC)c(OC)cc32)cc1OC do in these assays?
IDE cell activ: -2; IDE cell inh: 5; CRFR2-BP ag: -3; TPT1 inhibitor: 53*; cardiac RTF act: 11; Cardiac RTF inh: -14; TPT1 inh confirm: 18; RNase T1 counter: 25*

How did CC(=O)Nc1ccc(N=Cc2c(O)ccc3ccccc23)cc1 do in these assays?
IDE cell activ: -1; IDE cell inh: 0; CRFR2-BP ag: 18; TPT1 inhibitor: 46*; cardiac RTF act: 3; Cardiac RTF inh: -25; TPT1 inh confirm: 46*; RNase T1 counter: 79*

How did O=C(N/N=C/c1ccc(N2CCCCC2)o1)c1ccccc1 do in these assays?
IDE cell activ: 0; IDE cell inh: 7; CRFR2-BP ag: -2; TPT1 inhibitor: 4; cardiac RTF act: 5; Cardiac RTF inh: 7

Results for CCCN1C(=O)S/C(=C/c2ccc(N3CCOCC3)o2)C1=O ?
IDE cell activ: -90; IDE cell inh: 8; CRFR2-BP ag: 61*; TPT1 inhibitor: 180*; cardiac RTF act: 189*; Cardiac RTF inh: -202; TPT1 inh confirm: 183*; RNase T1 counter: 166*

What do the screens show for `COc1ccc2c(-c3ccccc3)cc(SCC(N)=O)nc2c1`?
IDE cell activ: 2; IDE cell inh: -5; CRFR2-BP ag: 4; TPT1 inhibitor: 35*; cardiac RTF act: 5; Cardiac RTF inh: -17; TPT1 inh confirm: 39*; RNase T1 counter: 50*

Results for CCOC(=O)c1c(C)[nH]c(C)c1C(=O)COC(=O)[C@@H](NC(=O)c1ccco1)C(C)C ?
IDE cell activ: -4; IDE cell inh: 4; CRFR2-BP ag: 1; cardiac RTF act: -1; Cardiac RTF inh: -2

Results for CCOC(=O)c1sc(-c2cccc(C(F)(F)F)c2)nc1O ?
IDE cell activ: -4; IDE cell inh: 1; CRFR2-BP ag: 6; TPT1 inhibitor: 0; cardiac RTF act: 2; Cardiac RTF inh: 0

How did CCOc1ccc(S(=O)(=O)N(CC(=O)N/N=C/c2ccc(-c3ccc([N+](=O)[O-])cc3)o2)c2ccccc2)cc1 do in these assays?
IDE cell activ: 3; IDE cell inh: 3; CRFR2-BP ag: 4; TPT1 inhibitor: 39*; cardiac RTF act: 4; Cardiac RTF inh: -24; TPT1 inh confirm: 39*; RNase T1 counter: 52*

What do the screens show for `Cc1ccc(NC(=S)NNC(=O)c2ccccc2O)c(C)c1`?
IDE cell activ: 4; IDE cell inh: -3; CRFR2-BP ag: 8; TPT1 inhibitor: -1; cardiac RTF act: -7; Cardiac RTF inh: -5

Results for Cn1cccc1/C=C1\CC(C(C)(C)C)C/C(=C\c2cccn2C)C1=O (stereo not given) ?
IDE cell activ: -7; IDE cell inh: 3; CRFR2-BP ag: 79*; TPT1 inhibitor: 176*; cardiac RTF act: 14; Cardiac RTF inh: -59; TPT1 inh confirm: 162*; RNase T1 counter: 149*

What do the screens show for `Cc1ccc(CNC(=O)c2cc3c(=O)n4ccccc4nc3n(Cc3ccco3)c2=N)cc1`?
IDE cell activ: -4; IDE cell inh: 2; CRFR2-BP ag: 3; TPT1 inhibitor: 1; cardiac RTF act: -3; Cardiac RTF inh: 2

What do the screens show for `COc1ccccc1N1C(=N)S/C(=C\c2ccc(-c3ccccc3C(=O)O)o2)C1=O`?
IDE cell activ: -7; IDE cell inh: 14; CRFR2-BP ag: 7; TPT1 inhibitor: 57*; cardiac RTF act: 11; Cardiac RTF inh: -12; TPT1 inh confirm: 76*; RNase T1 counter: 87*

What do the screens show for `Cc1cc(SCC(=O)c2ccc(Cl)cc2)nc(=O)[nH]1`?
IDE cell activ: 0; IDE cell inh: 0; CRFR2-BP ag: 1; TPT1 inhibitor: 7; cardiac RTF act: -1; Cardiac RTF inh: -13

What do the screens show for `CCOC(=O)c1c(NC(=O)CSc2nnc(C)s2)sc2c1CCN(C)C2`?
IDE cell activ: -9; IDE cell inh: 4; CRFR2-BP ag: 4; TPT1 inhibitor: 98*; cardiac RTF act: 5; Cardiac RTF inh: -13; TPT1 inh confirm: 97*; RNase T1 counter: 103*

Results for O=C1C(=Nc2cccc(Cl)c2)CC(c2ccc(Cl)cc2)N1c1cccc(Cl)c1 (stereo not given) ?
IDE cell activ: 5; CRFR2-BP ag: 1; cardiac RTF act: -3; Cardiac RTF inh: -1

How did CC(C)c1ccc2c(c1)C1Cc3ccccc3C1N2 (stereo not given) do in these assays?
IDE cell activ: 5; IDE cell inh: 2; CRFR2-BP ag: 2; TPT1 inhibitor: 29*; cardiac RTF act: 4; Cardiac RTF inh: -6; TPT1 inh confirm: 13; RNase T1 counter: 22*

Results for Nc1ccc(C(=O)Nc2cccc3ncccc23)cc1 ?
IDE cell activ: 5; IDE cell inh: 1; CRFR2-BP ag: 0; TPT1 inhibitor: -1; cardiac RTF act: 2; Cardiac RTF inh: -2

Screening data: PubChem, several laboratories
